Sampled rows, rich in hits. Any-hit rate of the full collection: about 10%.
PTEN del growth: growth suppressors of cells with PTEN tumor suppressor deletion | HCT116 PTEN-null viability, CellTiter-Glo, 60 h; hits give low values | hit rate 1.2% among 140,000 | viability, % at 10 µM | AID 827;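 active = viability at or below a set limit, 4 SD under the median of all tested compounds, cut at about 3.7% in these data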;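 note: PTEN knockout HCT116 line with beta catenin targeted HCT116 as companion control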
p97 ATPase inh: blocks human p97 ATPase activity; AID 1481; hit rate 0.42% among 220,000; recombinant p97 ATPase, Kinase-Glo ATP luminescence, 3 h; inhibition, % at 8 µM; in the data active = inhibition above about 15%
HCT116 bCat-KO: beta-catenin-lacking colon tumor cell growth suppression; HCT116 beta-catenin knockout viability, CellTiter-Glo, 60 h; hits give low values; viability, % at 10 µM; hit rate 1.5% among 140,000;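 active = viability at or under a set limit, the compound median less 4 SD, cut at about 6% in these data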
ROMK primary: human ROMK K+ channel modulation, primary screen. hit rate 2% among 130,000. Tet-inducible ROMK, thallium flux fluorescence; actives lie on both sides. B-score at 10 µM;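 active = signal ratio slope over the read window, or its plate-corrected B-score, at least 3 SD from the plate mean, either direction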;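 note: B-score of the F/F0 ratio slope over 7 to 12 s after thallium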
Target sequence (P48048 whole entry, looked up): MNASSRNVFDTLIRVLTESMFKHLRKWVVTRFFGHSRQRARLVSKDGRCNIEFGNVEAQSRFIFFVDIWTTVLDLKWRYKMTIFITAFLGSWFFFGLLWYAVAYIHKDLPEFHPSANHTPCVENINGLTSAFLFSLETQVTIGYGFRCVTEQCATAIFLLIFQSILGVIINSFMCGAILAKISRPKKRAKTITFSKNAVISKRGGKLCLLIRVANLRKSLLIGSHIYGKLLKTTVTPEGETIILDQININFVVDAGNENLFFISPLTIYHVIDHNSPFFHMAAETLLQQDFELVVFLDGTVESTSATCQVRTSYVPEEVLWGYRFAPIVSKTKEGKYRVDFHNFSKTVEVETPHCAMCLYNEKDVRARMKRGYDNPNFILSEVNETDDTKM
Lmaj promast: inhibitors of Leishmania major promastigote growth | Leishmania major promastigotes, resazurin fluorescence viability | inhibition, % at 10 µM | AID 1063 | hit rate 9% among 200,000; in the data active = inhibition above about 50%;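 note: promastigotes grown with compound for 44 hours at 28 °C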
INS promoter inh: TRM-6 insulin promoter activity inhibition. hit rate 0.9% among 130,000. TRM-6 cells (human fetal islet line), insulin promoter-eGFP reporter, imaging; reporter expression induced with tamoxifen. inhibition, % at 2 µM. AID 1273;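 active = inhibition above the mean plus 3 SD, with well images judged a real hit on visual review, cut at about 60% in these data, passing the limit was not always enough; inconclusive = inhibition over the cutoff but images rejected on review; inactive = inhibition not above the cutoff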
ROMK retest: human ROMK channel modulation, retest confirmation; shares compounds with ROMK primary; ROMK thallium flux, fluorescence ratio; hits give low values; normalized thallium flux (F/F0 slope) at 10 µM; hit rate 54% among 3,000; AID 1917;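 active = Flux at 10 µM at least 3 SD below or above vehicle control mean in one or both replicates; inconclusive = no clear call, values can overlap the other calls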
Large screens that a line does not name were inactive (follow-up assays come after a bar, where shown); ! = not active in a repeat.

Cc1ccc(C(C)C)c(OCC(=O)NN=C(CCl)CCl)c1	ROMK primary -4.6 (no result: PTEN del growth, HCT116 bCat-KO, Lmaj promast, INS promoter inh) | ROMK retest 0.06
CC1(C)C(=O)N(OCc2ccccc2)C(C)(C)C(=O)N1OCc1ccccc1	none
CCc1nnc(NS(=O)(=O)c2ccc(NC(=S)NC(=O)/C=C/c3ccc(C(C)C)cc3)cc2)s1	none (no result: ROMK primary)
CCCCn1cnc(C(=O)OCC)c1N	none
CC1Cc2nc(SCC(=O)N3CCN(c4ccccc4)CC3)n(CCc3ccccc3)c(=O)c2S1 (centres undefined)	none (no result: ROMK primary, INS promoter inh) | ROMK retest 0.0641
O=[N+]([O-])c1ccc(S(=O)(=O)CC(CN2CCCCC2)N2CCCCC2)cc1 (centres undefined)	ROMK primary -4.77, Lmaj promast 100.6 (no result: PTEN del growth, HCT116 bCat-KO, INS promoter inh) | ROMK retest 0.0529
CCOC(=O)Cc1csc(NC(=O)Nc2ccc(C)cc2)n1	none (no result: PTEN del growth, HCT116 bCat-KO, ROMK primary, Lmaj promast, INS promoter inh)
NC(=O)c1ccc(N=Nc2c(-c3ccccc3)[nH]n(-c3ccccc3)c2=O)cc1	none (no result: PTEN del growth, HCT116 bCat-KO, INS promoter inh)
C=CC[n+]1ccn(-c2nc3ccccc3nc2[N-]S(=O)(=O)c2cccs2)c1	none (no result: PTEN del growth, HCT116 bCat-KO, Lmaj promast, INS promoter inh)
CCOC(=O)CSc1nnc(CNC(=O)c2ccc(S(=O)(=O)N3CCOCC3)cc2)n1C	none (no result: PTEN del growth, HCT116 bCat-KO, INS promoter inh)
Cc1ccccc1NC(=O)c1ccc(NS(=O)(=O)c2cc(C(C)(C)C)cc(C)c2C)cc1	none (no result: ROMK primary, INS promoter inh)
CC(=O)Nc1cccc(Oc2ncnc3scc(-c4ccccc4)c23)c1	none (no result: ROMK primary, INS promoter inh) | ROMK retest 0.0607
CCNC(=O)CCCOc1ccc(Cl)cc1Cl	none (no result: ROMK primary)
O=C(/C=C/c1ccc(O)cc1)c1ccccc1	none (no result: PTEN del growth, HCT116 bCat-KO, ROMK primary, Lmaj promast, INS promoter inh)
COC(=O)[C@H](CC(C)C)NC(=O)Nc1ccccc1F	none (no result: PTEN del growth, HCT116 bCat-KO, ROMK primary, Lmaj promast, INS promoter inh)
CC(=O)c1ccc(N2CCN(C(=O)c3cccc(Oc4ccccc4)c3)CC2)cc1	none (no result: PTEN del growth, HCT116 bCat-KO) | ROMK retest inactive
COc1ccccc1N1CCN(C2CCN(C(=O)COc3ccccc3)CC2)CC1	none (no result: PTEN del growth, HCT116 bCat-KO, INS promoter inh)
Cc1cc(C(C)(C)C)cc(S(=O)(=O)Nc2cccc(C(=O)O)c2)c1C	ROMK primary 4.7 | ROMK retest inactive
Cc1ccc(-n2ncc(C(=O)Nc3cc(Cl)cc(Cl)c3)c2C2CCNCC2)cc1C	ROMK primary -6.1, Lmaj promast 101 (no result: PTEN del growth, HCT116 bCat-KO, INS promoter inh) | ROMK retest 0.048
Cc1sc2ncn3c(C)nnc3c2c1C	none (no result: ROMK primary, INS promoter inh) | ROMK retest inactive
CCOCC(=O)Nc1cc(Cl)c(OC)cc1OC	none (no result: PTEN del growth, HCT116 bCat-KO, ROMK primary, INS promoter inh)
O=C(/C=C/c1ccccc1)Nc1ccc(CN2CCOCC2)cc1	none (no result: ROMK primary, INS promoter inh)
CCOC(=O)C1CCCN(c2ncnc3c2oc2ccccc23)C1 (centres undefined)	none (no result: ROMK primary) | ROMK retest 0.054
CN(C)c1ccc(CN2CCCCCC2)cc1	none (no result: ROMK primary)
CCOC(=O)/C(=C/C=C1\Sc2ccccc2N1CC)C(C)=O	none (no result: ROMK primary)
O=C(Nc1ccccc1)c1ccccc1OCC(O)CN1C(=O)c2ccccc2S1(=O)=O (centres undefined)	none (no result: ROMK primary) | ROMK retest 0.061
CCc1nc(C)cn1S(=O)(=O)c1cc(C)c(OC)cc1C	none (no result: ROMK primary, INS promoter inh)
O=C(O)c1ccc(COc2ccc(Cl)cc2)o1	none (no result: ROMK primary) | ROMK retest inconclusive
CC1=NN(C(=O)Cn2nc([N+](=O)[O-])c(Br)c2C)C(O)(C(F)(F)F)C1 (centres undefined)	none (no result: ROMK primary)
COc1ccc2nc(Cl)c(/C=N/Nc3ccccn3)cc2c1	none (no result: PTEN del growth, HCT116 bCat-KO)
CCOC(=O)C(CC)Sc1nc(-c2ccc(OC)cc2)nc2c1c(=O)n(C)c(=O)n2C (centres undefined)	none (no result: PTEN del growth, HCT116 bCat-KO)
CCOc1ccccc1N1CCN(C(=O)Nc2cccc(Cl)c2)CC1	ROMK primary -3.09 | ROMK retest inactive
CCOCCCNC(=O)c1cc2sc(Cl)cc2n1CC	ROMK primary 3.1 (no result: INS promoter inh) | ROMK retest inactive
COc1cc(C(C(=O)NC2CCCCC2)N(Cc2ccco2)C(=O)c2cnccn2)cc(OC)c1OC (centres undefined)	ROMK primary -13 (no result: PTEN del growth, HCT116 bCat-KO, INS promoter inh) | ROMK retest inactive
O=C(c1cc(N2C(=O)C3C4CCC(C4)C3C2=O)ccc1Cl)N1CCN(c2ccc(F)cc2)CC1 (centres undefined)	ROMK primary -5.02, Lmaj promast 75.4 | ROMK retest 0.0607
CCCCOC(=O)c1ccc(NC(=O)COC(=O)CSc2nc(C)cc(C)n2)cc1	ROMK primary -3.12 | ROMK retest inactive
COc1cccc(C2CC(c3ccc(NS(C)(=O)=O)cc3)=NN2C(=O)c2ccccc2)c1OC (centres undefined)	none (no result: PTEN del growth, HCT116 bCat-KO)
CCOC(=O)N1CCN(C(=O)COc2cccc3c2CCN(Cc2cccc(C)c2)C3=O)CC1	none (no result: ROMK primary, INS promoter inh) | ROMK retest 0.064
Cc1cc(C)nc(SCC(=O)N/N=C/c2cc(C)n(-c3ccccc3C)c2C)n1	ROMK primary 6.64 | ROMK retest 0.117
Cc1cccc(OCC(O)Cn2c(=N)n(CCN3CCCCC3)c3ccccc32)c1 (centres undefined)	PTEN del growth 1.5, HCT116 bCat-KO 1.9, ROMK primary -7.64, Lmaj promast 100.4 | ROMK retest 0.0486
NC(=O)COC(=O)/C=C/c1cccc(Br)c1	none (no result: PTEN del growth, HCT116 bCat-KO, INS promoter inh)
Cc1ccccc1C=Nc1ccccc1C(N)=O	ROMK primary 2.8 (no result: INS promoter inh) | ROMK retest inactive
CSCCC(NC(=O)C12CC3CC(CC(C3)C1)C2)C(=O)OCC(=O)c1ccc(C)cc1 (centres undefined)	none (no result: INS promoter inh)
COc1ccc(-n2c(O)c(/C=N/NS(=O)(=O)c3cc(C)ccc3C)c3ccccc3c2=O)cc1OC	none (no result: ROMK primary)
CC(O)(C#CCN1CCCCC1)c1ccccc1 (centres undefined)	none (no result: ROMK primary)
Cc1ccc(OCC(O)Cn2c(=N)n(Cc3ccccc3)c3ccccc32)cc1 (centres undefined)	PTEN del growth 1.6, HCT116 bCat-KO 1.4, ROMK primary -4.58, Lmaj promast 100.4 | ROMK retest 0.0519
CC(=O)N1CCN(c2ccccc2NC(=O)COc2cc(C)ccc2C(C)C)CC1	none (no result: ROMK primary) | ROMK retest inactive
CN(C)CCCN1C(=O)c2oc3ccc(Cl)cc3c(=O)c2C1c1cccnc1 (centres undefined)	none (no result: ROMK primary, INS promoter inh)
CCn1c(SCC(=O)c2c[nH]c3ccccc23)nnc1-c1cccs1	none (no result: ROMK primary)
O=C(Nc1cccc(O)c1)c1cc(S(=O)(=O)N2CCCC2)ccc1Cl	ROMK primary 3.35 | ROMK retest 0.101
O=C(CCCCCNC(=S)Nc1ccc(Cl)cc1)C[N+](=O)[O-]	none (no result: PTEN del growth, HCT116 bCat-KO, INS promoter inh)
Cc1[nH]c2ccccc2c1C(=O)C(=O)N1CCCc2ccccc21	none (no result: ROMK primary, INS promoter inh)
C=CCn1c(SCc2c(C)noc2C)nc2cc(C(=O)O)ccc2c1=O	ROMK primary 6 | ROMK retest inconclusive
c1cc2c3c(cccc3c1)NC1(CCC3(CC1)Nc1cccc4cccc(c14)N3)N2	none (no result: PTEN del growth, HCT116 bCat-KO, ROMK primary, Lmaj promast, INS promoter inh) | ROMK retest 0.05
COc1cc(/C=C(/C#N)C(=O)Nc2ccccc2)ccc1OCc1ccc(C(=O)O)cc1	ROMK primary -2.45 (no result: PTEN del growth, HCT116 bCat-KO, INS promoter inh) | ROMK retest 0.0532
CCNC(=O)c1c(NC(=O)c2cc(-c3cc(C)ccc3O)n[nH]2)sc2c1CCCC2	none (no result: ROMK primary)
COC(=O)[C@@]1(Cc2ccccc2)[C@@H]2C(=CC(=O)[C@H]2CC(=O)C(=O)N(C)C)CN1C(=O)c1ccccc1	PTEN del growth 1.7, HCT116 bCat-KO 2.4, ROMK primary -4.6, Lmaj promast 99.8 | ROMK retest 0.0492
O=C(NCC1CCCO1)c1onc(CSc2ccc(F)c(F)c2)c1C(=O)O (centres undefined)	none (no result: ROMK primary)
COc1cccc(NC(=O)CN(C)CC(=O)Nc2ccc(Cl)cc2[N+](=O)[O-])c1	none (no result: PTEN del growth, HCT116 bCat-KO)
